Rows were chosen to be rich in hits. Some 8.7% of all compounds tested hit in one or more screens of this group.
Sfp PPTase inh = blocks B. subtilis Sfp PPTase activity; Q9F4F7; Biochemical Sfp PPTase activity, qHTS; Potency, µM, for inactives: largest response in the series, negative = inhibition, actives largely listed as inhibitors; 310,000 compounds, 3.5% hits; AID 1490;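 further: the enzyme is Sfp with the accession as filed and its product quenches rhodamine fluorescence; 0% = enzyme reaction without inhibitor and -100% = no enzyme wells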
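Fluorescence-quenching assay with 15 nM Sfp, 5 uM rhodamine-CoA and 12.5 uM BHQ-2-labelled ybbR peptide in pH 7.6 Hepes/MgCl2 buffer. Enzyme was pre-incubated with compound for 15 min at room temperature. Rate was taken from the 30-min fluorescence change (525/598 nm).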
ALOX12 inh = inhibitors of human 12S-lipoxygenase ALOX12; purified 12hLO, xylenol orange hydroperoxide absorbance; Potency, µM (doses to about 108 µM), inactives show at the top dose activity change, negative = inhibition, most hits filed as inhibitors; 580,000 compounds, 1.1% hits; further: on the % scale 0 is the no-effect control and ±100 the full control effect
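Hydroperoxide product was detected by ferrous iron/xylenol orange as the 573 to 405 nm absorbance ratio. Arachidonic acid at 40 uM (final) was turned over for 30 min at room temperature by 150 nM human 12hLO, pH 7.0 Hepes buffer, after 15 min compound preincubation.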
BAZ2B inh = blocks human BAZ2B. Q9UIF8. AlphaScreen BAZ2B-H3K14Ac peptide displacement. Potency, µM (top dose mostly 114 µM), for inactives: top-dose activity change, negative = inhibition, most hits filed as inhibitors. 360,000 compounds, 4.4% hits; further: on the % scale 0 is the no-effect control and ±100 the full control effect; nearly all actives have a fitted effect of over 60% in size
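AlphaScreen displacement of biotin-H3(5-23)K14Ac peptide (50 nM final) from BAZ2B (50 nM final) in PBS pH 7.4, 0.01% Tween-20; complex preformed 30 min RT, then compounds (top 110 uM) 30 min RT, beads 20 min dark.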
G9a block = blocks human histone lysine methyltransferase G9a; Q96KQ7; G9a H3K9 monomethylation, AlphaScreen, 2 h; Potency, µM (highest dose often 102 µM), inactives show at the highest dose activity, negative = inhibition, hits mostly inhibitors; 350,000 compounds, 8.8% hits; further: on the % scale 0 is the no-effect control and ±100 the full control effect; nearly all actives have a fitted effect of over 75% in size
Target sequence (Q96KQ7 913-1193 limits assumed): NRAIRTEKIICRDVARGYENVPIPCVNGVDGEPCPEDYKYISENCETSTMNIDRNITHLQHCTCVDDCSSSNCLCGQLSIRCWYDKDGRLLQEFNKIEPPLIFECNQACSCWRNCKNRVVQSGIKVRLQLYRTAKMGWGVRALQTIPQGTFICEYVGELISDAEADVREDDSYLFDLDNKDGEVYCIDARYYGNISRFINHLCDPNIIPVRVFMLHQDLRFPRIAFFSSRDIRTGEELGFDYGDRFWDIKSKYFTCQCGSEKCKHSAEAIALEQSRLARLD
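AlphaScreen detection with an anti-monomethyl H3K9 antibody quantified product after a 2 h room-temperature reaction containing 500 nM biotinylated H3K9 peptide, 20 µM SAM and 20 nM enzyme, which had been preincubated 15 min with compound.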
HP1b chromo inh = blocks HP1-beta chromodomain binding to methylated histone tails. Potency, µM (doses to about 114 µM), for inactives: top-dose activity change, negative = inhibition, most hits filed as inhibitors. P83916. AlphaScreen HP1-beta / biotin-H3K9me3 peptide binding. 390,000 compounds, 0.56% hits; further: nearly all actives have a fitted effect of over 70% in size
Target sequence (P83916 whole entry, looked up): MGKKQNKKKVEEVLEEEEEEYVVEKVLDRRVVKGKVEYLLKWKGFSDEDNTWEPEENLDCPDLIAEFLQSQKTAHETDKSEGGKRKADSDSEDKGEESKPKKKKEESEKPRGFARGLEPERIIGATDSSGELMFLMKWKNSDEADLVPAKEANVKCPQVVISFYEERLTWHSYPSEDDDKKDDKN
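Compound inhibition of the preformed complex between 50 nM HP1-beta and 50 nM biotinylated H3K9me3 peptide was read by AlphaScreen. Buffer was PBS pH 7.4 with 0.01% Tween-20. Incubations ran 30 min at room temperature, with 10 ug/mL donor/acceptor beads.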
JMJD2A Tudor inh = blocks the human JMJD2A Tudor domain; AlphaScreen JMJD2A-Tudor / H3K4me3 peptide binding; Potency, µM (series often up to 114 µM), without a hit: at the top dose activity change, negative = inhibition, most hits filed as inhibitors; 390,000 compounds, 4.4% hits; further: on the % scale 0 is the no-effect control and ±100 the full control effect; nearly all actives have a fitted effect of over 50% in size
* marks the source's active call; other numbers are inactive results; u = inconclusive; x = no result shown; [ ] = another dose, or the depositor's remark. The call rests on the fitted dose curve; in most records, active means well fitted curve in the direction sought with a large enough effect; inconclusive means small, poorly fitted or top-dose-only effect, or another doubt; inactive means no such curve, though single readings can be large; an effect the other way counts as inactive or inconclusive. Potency means the concentration at half of the fitted maximal effect.

SMILES	Sfp PPTase inh	ALOX12 inh	BAZ2B inh	G9a block	HP1b chromo inh	JMJD2A Tudor inh
Cc1cc(Cl)ccc1NC(=S)NCc1cccs1	12.8%	u	3.3%	-3.0%	37.5%	-19.1%
Cc1nn(-c2ccccc2)c(OC(=O)C(C)(C)C)c1Sc1ccccc1	x	u	-0.4%	3.98µM*	81.2%	u
COc1ccccc1N1CCN(C(=O)c2cc(-c3ccccc3O)on2)CC1	-3.1%	-17.4%	-4.5%	-12.5%	-18.7%	-11.2%
CCCCCCC(=O)NCC(=O)OCC(=O)c1ccccc1	10.5%	43.9%	9.3%	25.1µM*	61.0%	-10.3%[11.4 µM]
O=C1/C(=C/c2ccc([N+](=O)[O-])cc2)C=C(c2ccccc2)N1c1ccc(O)cc1	-3.9%	u	10µM*	u	u	u
Cc1cc(Cl)ccc1N=c1ssnc1Cl	7.08µM*	u	8.91µM*	1.78µM*	22.4µM*	79.4µM*
Cc1cccnc1NC(=O)c1ccc(Br)o1	x	-14.7%	11.8%	-5.1%	28.0%	-8.6%
N/C(=N\OC(=O)COc1ccc2ccccc2c1)c1ccccn1	89.1µM*	0.9%	5.9%	2.2%[0.501 µM]	14.2%	u
Cc1ccc(-c2nc(Cn3cc(C(F)(F)F)ccc3=O)co2)c(C)c1	x	-17.4%	x	x	x	x
CN(CCOc1ccccc1)CC(=O)Nc1ccc(Cl)c(S(=O)(=O)N(C)C)c1	56.2µM*	-18.1%	x	8.91µM*	-7.5%	2.82µM*
CC(C)(C)C1CCC(=NO)CC1 (centres undefined)	x	6.4%	x	x	x	x
COc1ccccc1C(=O)O/N=C(\N)c1ccccn1	-17.1%	196.2%	15.9%	x	14.9%	-16.1%
CCOC(=O)Cn1cc(/C=C2\SC(=O)N(C)C2=O)c2ccccc21	x	-22.7%	x	x	x	x
O=C(CCO)c1ccc(O)cc1	-6.7%	u	12.6µM*	u	u	20µM*
O=C1NC(=Nc2ccccc2Cl)S/C1=C\c1ccc(C(=O)O)cc1	14.1%	5.1%	-17.6%	-12.9%	18.9%	-15.1%
COc1cccc(/C=N/Nc2cc(N3CCOCC3)ncn2)c1O	6.6%	-4.5%	2.82µM*	45.1%	36.8%	44.7µM*
CCN(CCCNC(=O)CN1C(=O)COc2ccccc21)c1cccc(C)c1	2.1%	u	u	22.4µM*	-24.0%	u
Cc1ccc(S(=O)(=O)c2ccc(NN)cc2)cc1	2.9%	3.3%	-22.0%	8.91µM*	-21.4%	-34.0%
CC1CCCN(C(=O)Cn2ccn3nc(-c4ccc(F)cc4)c(CO)c3c2=O)C1 (centres undefined)	x	36.1%	x	x	x	x
COc1ccc(/C=C2\CN(Cc3ccccc3)C/C(=C\c3ccc(OC)cc3)C2=O)cc1	u	-21.8%	u	17.8µM*	u	u
CCc1ccc(CN(C)CC(O)COc2cccc3ccccc23)cc1 (centres undefined)	u	u	-29.2%	22.4µM*	u	2.51µM*
CCOc1ccc(CN(C)CC(=O)NC(=O)NCc2ccccc2)cc1	x	-1.8%	x	x	x	x
C/C=C/c1ccc(OCC(=O)O)c(OC)c1	13.3%	-3.3%	-16.2%	3.0%	-5.5%	-15.1%
Cc1noc(C(C)N2CCN(c3oc(-c4ccco4)nc3C#N)CC2)n1 (centres undefined)	x	-29.9%	x	x	x	x
Nc1c(N(Cc2ccco2)C(=O)c2ccc(Br)cc2)c(=O)[nH]c(=O)n1Cc1ccccc1	x	28.2µM*	-21.2%	10.6%[12.7 µM]	21.4%	-17.1%
SMILES	Sfp PPTase inh	ALOX12 inh	BAZ2B inh	G9a block	HP1b chromo inh	JMJD2A Tudor inh
N#CCSc1nnc(-c2ccc(S(=O)(=O)N3CCOCC3)cc2)n1CC1CCCO1 (centres undefined)	15.2%	0.0%	4.3%	-31.4%	18.1%	89.1µM*
O=C(O)C1CCC1	x	-4.7%[22.9 µM]	x	x	x	x
O=C(Nc1ccc(F)c(F)c1)c1ccc(S(=O)(=O)C2CCS(=O)(=O)C2)cc1 (centres undefined)	x	-1.0%	x	x	x	x
O=c1[nH]c2ccc(NC(=S)Nc3ccccc3)cc2[nH]1	u	u	13.8%	44.7µM*	-14.3%	-9.0%[57.1 µM]
CCC(C)c1ccc(NC(=O)Cn2cnc3c2c(=O)n(C)c(=O)n3C)cc1 (centres undefined)	x	2.4%	x	x	x	x
COc1cccc(C2NC(CCSC)(C(=O)O)C3C(=O)N(C(C)C)C(=O)C23)c1O (centres undefined)	u	20.9%	39.8µM*	u	62.1%	-17.9%
CC1=C(C(=O)N2CCOCC2)C(c2ccc(O)cc2)NC(=S)N1 (centres undefined)	u	11.7%	0.1%	u	31.4%	-10.3%
O=C(Nc1ccc([C@@H](O)[C@H]2COCC(=O)N2CCCc2ccccc2)cc1)C1CCC1	x	50.2%[176 µM]	x	x	x	x
COc1ccc2c(c1)c(/C=N/Nc1nc3ccccc3[nH]1)c(C)n2C	11.2µM*	-28.5%	28.2µM*	x	-11.0%	u
COC1CN(c2cccc(F)c2)C12CCN(C(=O)c1cccnc1)CC2 (centres undefined)	x	18.2%	x	x	x	x
O=C(c1cnccn1)N1CC(=O)N2[C@@H](CO)[C@H](c3ccc(Br)cc3)[C@@H]2C1	x	10µM*	x	x	x	x
COc1nc(-c2ccc(C)cc2)ccc1-c1noc(C)n1	x	5.3%	x	x	x	x
Nc1nnc(Cc2c[nH]c3ccccc23)s1	4.2%	-11.1%	-5.5%	44.7µM*	18.3%	-21.6%

Compound activity: PubChem, National Center for Advancing Translational Sciences (NCATS)
